# Bioassay records from PubChem BioAssay.
# Pf growth 48h = Primary qHTS for delayed death inhibitors of the malarial parasite plastid, 48 hour incubation. actives 5.9% (n = 310,000). Potency, µM (top dose mostly 28.7 µM), without a hit: at the top dose activity change, negative = inhibition, hits mostly inhibitors. AID 504832, 2011. P. falciparum luciferase growth in erythrocytes, 48 h; also: % is scaled to controls: 0 for no effect and ±100 for the full control effect
#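 In quantitative HTS format, infected erythrocytes bearing luciferase-reporter parasites were treated for a single generation at 37 C. Luminescence after adding detection reagent served as the growth measure.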
# Sm TGR inh = qHTS Assay for the Inhibitors of Schistosoma Mansoni Peroxiredoxins | Potency, µM (series often up to 114 µM), for the others: at the top dose activity change, negative = inhibition, most hits filed as inhibitors | AID 485364, 2010 | purified TGR, DTNB reduction, TNB absorbance 405 nm | actives 3% (n = 360,000); also: % is scaled to controls: 0 for no effect and ±100 for the full control effect; nearly all actives have a fitted effect of over 60% in size
#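 First, TGR (20 nM dispensed) and NADPH were mixed with compound. Second, a 15 min room-temperature incubation followed. Third, further NADPH and then DTNB were added to start the reaction. Finally, TNB absorbance was monitored kinetically.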
# Pf growth 96h = Primary qHTS for delayed death inhibitors of the malarial parasite plastid, 96 hour incubation; actives 6.9% (n = 320,000); Potency, µM (titrated, usually from 28.7 µM), for inactives: at the top dose activity change, negative = inhibition, usual class: inhibitors; P. falciparum luciferase reporter growth, 96 h; also: % is scaled to controls: 0 for no effect and ±100 for the full control effect
#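 96 h incubation, 37 C, 5% CO2, of luciferase-reporter P. falciparum-infected RBCs (2% hematocrit, 0.05% parasitemia final) with test compounds; endpoint luminescence.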
# SARS PLP yeast = qHTS of Yeast-based Assay for SARS-CoV PLP | S. cerevisiae expressing SARS-CoV PLpro, growth rescue | Potency, µM (top dose mostly 32.9 µM), inactives show top-dose activity, positive = growth rescue, most hits filed as activators | actives 0.19% (n = 330,000) | AID 485353, 2010; calls by dose curve; also: 0% is about no effect; nearly all actives have a fitted effect of over 55% in size
# Numbers without * were called inactive; ? = inconclusive; / = not tested or not shown; [ ] = another dose, or the depositor's remark. Compounds with a hit are over-represented: about 12% of the library has one in this group of screens. Unless noted, calls follow the shape of the dose curve; as a rule, active = well fitted curve in the direction sought with a large enough effect; inconclusive = small, poorly fitted or top-dose-only effect, or another doubt; inactive = no such curve, though single readings can be large; an effect the other way counts as inactive or inconclusive. Potency is read from the fitted curve at half-maximal effect.
SMILES,Pf growth 48h,Sm TGR inh,Pf growth 96h,SARS PLP yeast
COC(=O)CCNC(=O)NC(CCC(C)C)c1c(-n2cccc2)sc2c1CCN(C)C2 (stereo unspecified),/,-21.6%,/,/
O=C(CCCN=C1NS(=O)(=O)c2ccccc21)OCC(=O)c1ccc(F)cc1,31.1%,-13.2%,37.1%,3.0%
O=c1cc(N2CCCCC2)c(-c2ccccc2)nn1Cc1ccc(Cl)cc1Cl,2.08µM*,2.8%,?,-18.1%
COc1cc(OC)c(/C=N/N2CCN(c3ccccc3OC)CC2)c(OC)c1,-16.2%,-20.2%,?,-14.4%
COc1ccc(NC(=O)CSc2nnc(-c3cccc(O)c3)o2)cc1,83.5%,1.6%,25.4%,0.6%
COc1ccc2c(c1OC)C(=O)O[C@@H]2[C@H]1c2c(cc3c(c2OC)OCO3)CCN1C,?,-20.3%,?,4.6%
Cc1[nH]c2ccccc2c1C(c1ccncc1)N1CCN(c2ccccc2F)CC1 (stereo unspecified),-14.9%,3.55µM*,?,-2.3%
Cc1nn(Cc2ccccc2)c(C)c1C(=O)NCC(c1cccs1)N1CCOCC1 (stereo unspecified),?,-1.5%,-0.3%,-2.5%
Cc1ccccc1CN1CCCC(C(=O)Nc2ccccc2Oc2cccnc2)C1 (stereo unspecified),2.62µM*,-3.0%,3.1%,3.1%
COc1ccc(COC(=O)c2ccc(C)c(S(=O)(=O)N3CCOCC3)c2)cc1F,?,3.3%,10.4µM*,1.6%
CN(CC(=O)Nc1ccc(S(=O)(=O)N2CCCC2)cc1)Cc1ccc(Cl)cc1Cl,?,-1.7%,?,-24.0%
CN(Cc1ccccc1)C(=S)NC(=O)c1ccc(-c2ccccc2)cc1,?,6.0%,7.38µM*,11.3%
CC(C)CC(=O)Nc1ccc(Oc2ccc3c(c2)C(=O)NC3=O)cc1,15.4%,-5.6%,13.1µM*,-1.4%
COc1ccc2c(-c3ccccc3)cc(SC(C)C(N)=O)nc2c1 (stereo unspecified),10.4µM*,-4.9%,?,-2.4%
Cc1ccc(C(C)C)c(OCCCn2ccnc2C)c1,?,89.1µM*,-3.2%,0.2%
CCNC(=S)Nc1ccc(C)c(S(=O)(=O)Nc2ccccc2OC)c1,-5.0%,2.82µM*,5.3%,0.1%
Cn1nc(C(F)(F)F)c2cc(C(=O)Nc3ccc(F)c(Cl)c3)sc21,3.29µM*,17.3%,2.08µM*,-0.9%
COc1ccc(OC)c(-n2c(C)cc(C=O)c2C)c1,-47.8%[1.15 µM],-1.8%,?,-0.3%
Cc1ccc(S(=O)(=O)NC2CCCCCCC2)cc1,46.3%,3.1%,8.28µM*,-10.1%
Cc1nc(NCc2ccco2)c2c(C)c(C)sc2n1,-7.7%,-11.3%,/,0.9%
Cc1cccc(N(CC(=O)NCc2ccco2)C(=O)CCC(=O)Nc2ccccn2)c1C,0.0%,-4.2%,1.85µM*,2.9%
COc1ccccc1C(=O)NCC(c1ccco1)N1CCc2ccccc21 (stereo unspecified),10.4µM*,1.8%,5.22µM*,-0.3%
Cc1cccc(N=Cc2c(O)cc(C)oc2=O)c1,39.1%[5.75 µM],2.5%,1.3%,0.2%
O=C1CCCN1CCCNC(=S)Nc1ccccc1,-1.3%,?,64.1%,-0.5%
Cc1ccccc1NS(=O)(=O)c1cc(C(=O)NCc2ccncc2)ccc1Cl,-22.5%,0.1%,?,8.0%
SMILES,Pf growth 48h,Sm TGR inh,Pf growth 96h,SARS PLP yeast
NS(=O)(=O)c1ccc(CCNC(=O)CCCC2=NS(=O)(=O)c3ccccc3N2)cc1,0.0%,0.9%,5.22µM*,1.0%
Clc1cccc(CSc2nncn3c2cc2sccc23)c1,/,1.4%,/,/
Cc1c(Cl)cccc1-n1c(CCC(=O)O)ccc1-c1cccs1,/,39.8µM*,/,/
O=C(C1=C[C@@H](C2CCCCC2)C[C@@H](OCc2ccc(CO)cc2)O1)N1CCN(Cc2ccc3c(c2)OCO3)CC1,4.65µM*,0.0%,13.1µM*,-4.4%
CCCCn1c(N)c(N(CC(C)C)C(=O)CSCC(=O)Nc2cccc(C)c2)c(=O)[nH]c1=O,11.7µM*,-2.8%,?,1.4%
O=C(O)c1cn(-c2ccc(F)cc2)c2cc(N3CCNCC3)c(F)cc2c1=O,?,/,3.38µM*,/
CCN(CC)c1ccc(S(=O)(=O)N2CCOCC2)cc1NC(=O)CNCc1ccccc1,?,1.1%,?,0.6%
O=[N+]([O-])c1cccc(S(=O)(=O)Nc2cccc(-c3ccc(N4CCCC4)nn3)c2)c1,?,-4.0%,6.57µM*,11.6%
CCCCNC(=O)N1CCN(c2ccnc3cc(Cl)ccc23)CC1,4.65µM*,4.1%,3.7µM*,-0.9%
CCN(CC(=O)Nc1c(F)cccc1F)C(=O)CCN1C(=O)c2cccc([N+](=O)[O-])c2C1=O,-9.4%,-9.1%,28.5%,-0.2%
CC(=O)N=c1sc2nc3ccccc3nc2n1N(C(C)=O)C(C)=O,24.6%,50.1µM*,?,1.1%
C#CCOCCOCCOCCNc1nc(N2CCN(C(=O)[C@H](CCC(=O)O)n3cc(C(N)Cc4ccc(O)cc4)nn3)CC2)nc(N2CCN(C(=O)[C@H](Cc3cc4ccccc4[nH]3)n3cc(C(N)CC(C)C)nn3)CC2)n1 (stereo partly specified),23.7%,-6.7%,3.7%,-2.5%
CCOc1ccc(CCNCc2c(C(=O)O)c(C)n(Cc3ccccc3F)c2C)cc1,/,-11.3%,/,/
CCOC(=O)CC(NC(=O)c1cccc2c1C(=O)N(Cc1cccnc1)C2)c1ccc(OC(C)C)cc1 (stereo unspecified),9.28µM*,-0.7%,?,-0.3%
COc1cc(NC(=O)CCS(=O)(=O)c2ccc3c(c2)CC(=O)N3C)cc(OC)c1OC,/,3.2%,/,/
COc1ccc(OCC(O)CNCCOc2ccccc2OC)c(C(C)(C)C)c1 (stereo unspecified),4.65µM*,-1.0%,3.7µM*,2.2%
Cc1ccccc1CCNC(=O)c1ccc(NC(=O)N2CC(C)Sc3ccccc32)cc1 (stereo unspecified),/,1.4%,/,/
O=C(Nc1ccc(Br)cc1)C1CCCN(C2=NS(=O)(=O)c3ccccc32)C1 (stereo unspecified),?,0.0%,?,8.7%
O=c1[nH]c(SCCOc2cccc3ccccc23)nc2ccccc12,-9.9%,-21.6%,2.08µM*,2.4%
CCCOc1ccc(CNC(=O)CCCN2C(=O)CSc3c2c(C)nn3-c2ccccc2)cc1,/,1.6%,/,/
O=C(NCC1CCCCC1)c1cccc([N+](=O)[O-])c1,5.22µM*,0.0%,?,-2.9%
COc1ccc(CNC(=O)C2CC(c3cccc([N+](=O)[O-])c3)=NO2)cc1 (stereo unspecified),78.0%,-18.5%,131.2%,4.1%
COc1ccc(N(CC(=O)NCc2ccc(C)cc2)S(=O)(=O)c2c(C)[nH]c(=O)[nH]c2=O)cc1,24.9%,2.2%,4.65µM*,5.4%
CC(C)(C)c1ccc(N2C(=O)Cc3c2nc(N)c(C#N)c3N)cc1,36.7%,-2.4%,/,6.6%
CC(C)[C@H]1CN=C2N(C[C@H](C)NC(=O)CCC3CCCCC3)[C@H](Cc3ccc(O)cc3)CN21,11.7µM*,20µM*,4.15µM*,0.0%
